What was measured:
Experiment in all cases: log2 ratio of Biotin-Ahx-Ub-VS probe labelling (fragment/DMSO); higher = less target engagement (more negative = stronger competition), active = hit call of the paper (q ≤ 0.05, log2 ratio ≤ -1)
Details in all cases: compound concentration: 200 uM; treatment time: 3 h
USP34 = USP34 (UniProt Q70CQ2)
Outline: (§1)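 Each value is an average log2 ratio of fragment to vehicle, tested by unpaired t-test. The underlying Spectronaut label-free quantities were global-median-normalised, and only proteins with ≥2 unique peptides were included. Triplicate HEK293T lysate samples (495 µg) were exposed to fragment at 200 µM or vehicle for 3 h, then to Biotin-Ahx-Ub-VS at 0.5 µM final for 1 h, before NeutrAvidin enrichment of labelled DUBs, LysC and trypsin digestion, and diaPASEF LC-MS/MS.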

USP36 = molecular target: T1, USP36 (UniProt Q9P275)
T1 sequence (whole entry): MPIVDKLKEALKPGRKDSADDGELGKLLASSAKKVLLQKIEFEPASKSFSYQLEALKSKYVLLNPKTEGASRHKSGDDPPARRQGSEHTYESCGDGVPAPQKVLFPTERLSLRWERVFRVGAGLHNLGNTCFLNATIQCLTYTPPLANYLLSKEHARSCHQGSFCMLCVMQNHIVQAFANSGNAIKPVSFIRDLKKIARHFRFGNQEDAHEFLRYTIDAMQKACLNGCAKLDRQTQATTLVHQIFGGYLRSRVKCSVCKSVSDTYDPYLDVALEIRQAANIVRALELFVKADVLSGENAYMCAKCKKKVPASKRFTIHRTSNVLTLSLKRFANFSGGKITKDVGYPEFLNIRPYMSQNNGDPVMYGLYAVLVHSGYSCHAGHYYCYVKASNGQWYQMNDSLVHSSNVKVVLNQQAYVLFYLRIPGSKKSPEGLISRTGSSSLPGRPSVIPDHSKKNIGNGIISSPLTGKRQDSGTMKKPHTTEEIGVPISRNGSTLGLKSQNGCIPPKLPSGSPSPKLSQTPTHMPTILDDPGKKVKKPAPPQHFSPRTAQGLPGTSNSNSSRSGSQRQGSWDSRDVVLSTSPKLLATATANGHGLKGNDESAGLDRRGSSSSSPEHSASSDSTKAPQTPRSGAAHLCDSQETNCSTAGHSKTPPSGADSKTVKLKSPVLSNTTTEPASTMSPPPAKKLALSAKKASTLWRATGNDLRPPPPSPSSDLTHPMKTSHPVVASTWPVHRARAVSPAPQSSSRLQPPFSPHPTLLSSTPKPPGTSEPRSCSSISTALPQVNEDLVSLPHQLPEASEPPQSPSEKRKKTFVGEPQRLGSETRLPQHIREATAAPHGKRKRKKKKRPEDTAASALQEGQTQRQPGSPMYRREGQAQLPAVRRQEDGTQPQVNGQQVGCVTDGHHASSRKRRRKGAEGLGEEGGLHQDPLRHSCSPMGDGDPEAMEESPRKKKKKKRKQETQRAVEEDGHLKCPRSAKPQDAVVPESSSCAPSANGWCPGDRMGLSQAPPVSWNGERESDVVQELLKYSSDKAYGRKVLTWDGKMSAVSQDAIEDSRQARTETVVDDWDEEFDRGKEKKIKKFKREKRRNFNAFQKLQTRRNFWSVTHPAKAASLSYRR
Outline: as §1

USP38 = molecular target: T2, USP38 (UniProt Q8NB14)
T2 sequence (whole entry): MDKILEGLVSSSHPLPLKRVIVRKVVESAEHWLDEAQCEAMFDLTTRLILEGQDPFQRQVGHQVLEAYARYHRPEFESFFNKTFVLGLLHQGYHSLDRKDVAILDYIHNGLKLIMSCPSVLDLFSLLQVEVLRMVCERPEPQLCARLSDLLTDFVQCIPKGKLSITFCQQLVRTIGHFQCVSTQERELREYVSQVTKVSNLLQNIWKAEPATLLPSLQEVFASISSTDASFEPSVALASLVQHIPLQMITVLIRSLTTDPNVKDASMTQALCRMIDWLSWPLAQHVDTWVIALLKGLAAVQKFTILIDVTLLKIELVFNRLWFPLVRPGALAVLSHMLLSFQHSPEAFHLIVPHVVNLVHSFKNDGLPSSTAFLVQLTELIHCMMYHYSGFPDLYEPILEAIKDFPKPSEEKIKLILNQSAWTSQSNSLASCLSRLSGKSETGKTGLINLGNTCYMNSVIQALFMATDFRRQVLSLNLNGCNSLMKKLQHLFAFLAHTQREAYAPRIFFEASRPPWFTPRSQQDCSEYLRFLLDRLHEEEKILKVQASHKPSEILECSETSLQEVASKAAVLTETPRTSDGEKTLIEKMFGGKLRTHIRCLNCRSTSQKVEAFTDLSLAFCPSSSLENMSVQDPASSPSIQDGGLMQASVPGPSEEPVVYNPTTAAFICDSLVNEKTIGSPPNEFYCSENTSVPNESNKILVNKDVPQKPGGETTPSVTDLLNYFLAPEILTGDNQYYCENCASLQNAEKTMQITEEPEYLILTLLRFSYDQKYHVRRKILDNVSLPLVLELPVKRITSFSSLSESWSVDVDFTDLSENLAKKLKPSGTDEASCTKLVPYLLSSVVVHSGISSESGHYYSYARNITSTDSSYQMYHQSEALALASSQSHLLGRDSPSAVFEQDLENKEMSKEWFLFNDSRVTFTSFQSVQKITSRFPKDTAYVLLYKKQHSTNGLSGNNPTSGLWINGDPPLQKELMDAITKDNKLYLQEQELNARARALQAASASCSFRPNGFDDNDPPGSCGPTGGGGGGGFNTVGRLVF
Outline: as §1

USP39 = molecular target: T3, USP39 (UniProt Q53GS9)
T3 sequence (whole entry): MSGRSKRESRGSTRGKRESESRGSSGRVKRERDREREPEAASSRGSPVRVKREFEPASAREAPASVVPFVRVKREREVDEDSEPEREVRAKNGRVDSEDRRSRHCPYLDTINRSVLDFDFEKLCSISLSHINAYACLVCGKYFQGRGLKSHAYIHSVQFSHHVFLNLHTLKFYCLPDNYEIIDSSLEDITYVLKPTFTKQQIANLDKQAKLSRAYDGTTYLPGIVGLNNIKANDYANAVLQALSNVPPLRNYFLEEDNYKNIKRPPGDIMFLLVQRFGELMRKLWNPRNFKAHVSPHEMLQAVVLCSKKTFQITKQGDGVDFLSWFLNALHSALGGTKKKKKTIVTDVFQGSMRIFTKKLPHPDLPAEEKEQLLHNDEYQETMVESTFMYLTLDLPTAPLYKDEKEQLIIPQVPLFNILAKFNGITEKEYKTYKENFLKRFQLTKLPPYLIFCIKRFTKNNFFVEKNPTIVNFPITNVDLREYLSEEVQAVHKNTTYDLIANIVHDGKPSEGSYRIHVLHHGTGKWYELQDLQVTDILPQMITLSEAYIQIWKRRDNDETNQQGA
Outline: as §1

USP4 = molecular target: T4, USP4 (UniProt Q13107)
T4 sequence (whole entry): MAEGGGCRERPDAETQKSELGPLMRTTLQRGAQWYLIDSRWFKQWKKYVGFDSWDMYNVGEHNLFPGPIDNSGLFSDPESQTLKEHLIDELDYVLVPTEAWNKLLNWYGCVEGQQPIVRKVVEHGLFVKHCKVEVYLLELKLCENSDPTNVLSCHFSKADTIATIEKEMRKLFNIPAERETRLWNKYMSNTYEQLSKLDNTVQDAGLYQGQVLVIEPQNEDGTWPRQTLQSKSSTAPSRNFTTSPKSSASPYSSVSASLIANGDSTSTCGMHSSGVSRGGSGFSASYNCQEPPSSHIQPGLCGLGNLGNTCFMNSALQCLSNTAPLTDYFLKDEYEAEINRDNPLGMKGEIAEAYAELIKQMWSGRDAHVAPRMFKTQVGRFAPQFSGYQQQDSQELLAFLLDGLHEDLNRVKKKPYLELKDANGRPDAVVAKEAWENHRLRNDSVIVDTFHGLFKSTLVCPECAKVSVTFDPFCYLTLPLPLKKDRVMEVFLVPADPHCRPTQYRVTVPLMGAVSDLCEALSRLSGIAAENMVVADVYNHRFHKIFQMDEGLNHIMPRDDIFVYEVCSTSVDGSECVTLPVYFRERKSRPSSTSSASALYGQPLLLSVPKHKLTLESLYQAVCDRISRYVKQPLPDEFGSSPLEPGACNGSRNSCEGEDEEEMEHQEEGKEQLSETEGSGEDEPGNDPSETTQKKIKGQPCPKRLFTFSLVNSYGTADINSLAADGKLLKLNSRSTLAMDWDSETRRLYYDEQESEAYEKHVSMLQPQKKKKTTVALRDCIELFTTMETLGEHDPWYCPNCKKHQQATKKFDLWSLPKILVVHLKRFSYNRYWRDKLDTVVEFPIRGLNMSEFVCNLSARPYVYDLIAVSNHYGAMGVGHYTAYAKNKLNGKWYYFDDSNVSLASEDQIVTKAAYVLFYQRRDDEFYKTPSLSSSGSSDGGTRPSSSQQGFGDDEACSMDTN
Outline: as §1

Measured: log2 ratio of Biotin-Ahx-Ub-VS probe labelling

Sequence of USP34 (Q70CQ2 whole entry, the tested form may be a part): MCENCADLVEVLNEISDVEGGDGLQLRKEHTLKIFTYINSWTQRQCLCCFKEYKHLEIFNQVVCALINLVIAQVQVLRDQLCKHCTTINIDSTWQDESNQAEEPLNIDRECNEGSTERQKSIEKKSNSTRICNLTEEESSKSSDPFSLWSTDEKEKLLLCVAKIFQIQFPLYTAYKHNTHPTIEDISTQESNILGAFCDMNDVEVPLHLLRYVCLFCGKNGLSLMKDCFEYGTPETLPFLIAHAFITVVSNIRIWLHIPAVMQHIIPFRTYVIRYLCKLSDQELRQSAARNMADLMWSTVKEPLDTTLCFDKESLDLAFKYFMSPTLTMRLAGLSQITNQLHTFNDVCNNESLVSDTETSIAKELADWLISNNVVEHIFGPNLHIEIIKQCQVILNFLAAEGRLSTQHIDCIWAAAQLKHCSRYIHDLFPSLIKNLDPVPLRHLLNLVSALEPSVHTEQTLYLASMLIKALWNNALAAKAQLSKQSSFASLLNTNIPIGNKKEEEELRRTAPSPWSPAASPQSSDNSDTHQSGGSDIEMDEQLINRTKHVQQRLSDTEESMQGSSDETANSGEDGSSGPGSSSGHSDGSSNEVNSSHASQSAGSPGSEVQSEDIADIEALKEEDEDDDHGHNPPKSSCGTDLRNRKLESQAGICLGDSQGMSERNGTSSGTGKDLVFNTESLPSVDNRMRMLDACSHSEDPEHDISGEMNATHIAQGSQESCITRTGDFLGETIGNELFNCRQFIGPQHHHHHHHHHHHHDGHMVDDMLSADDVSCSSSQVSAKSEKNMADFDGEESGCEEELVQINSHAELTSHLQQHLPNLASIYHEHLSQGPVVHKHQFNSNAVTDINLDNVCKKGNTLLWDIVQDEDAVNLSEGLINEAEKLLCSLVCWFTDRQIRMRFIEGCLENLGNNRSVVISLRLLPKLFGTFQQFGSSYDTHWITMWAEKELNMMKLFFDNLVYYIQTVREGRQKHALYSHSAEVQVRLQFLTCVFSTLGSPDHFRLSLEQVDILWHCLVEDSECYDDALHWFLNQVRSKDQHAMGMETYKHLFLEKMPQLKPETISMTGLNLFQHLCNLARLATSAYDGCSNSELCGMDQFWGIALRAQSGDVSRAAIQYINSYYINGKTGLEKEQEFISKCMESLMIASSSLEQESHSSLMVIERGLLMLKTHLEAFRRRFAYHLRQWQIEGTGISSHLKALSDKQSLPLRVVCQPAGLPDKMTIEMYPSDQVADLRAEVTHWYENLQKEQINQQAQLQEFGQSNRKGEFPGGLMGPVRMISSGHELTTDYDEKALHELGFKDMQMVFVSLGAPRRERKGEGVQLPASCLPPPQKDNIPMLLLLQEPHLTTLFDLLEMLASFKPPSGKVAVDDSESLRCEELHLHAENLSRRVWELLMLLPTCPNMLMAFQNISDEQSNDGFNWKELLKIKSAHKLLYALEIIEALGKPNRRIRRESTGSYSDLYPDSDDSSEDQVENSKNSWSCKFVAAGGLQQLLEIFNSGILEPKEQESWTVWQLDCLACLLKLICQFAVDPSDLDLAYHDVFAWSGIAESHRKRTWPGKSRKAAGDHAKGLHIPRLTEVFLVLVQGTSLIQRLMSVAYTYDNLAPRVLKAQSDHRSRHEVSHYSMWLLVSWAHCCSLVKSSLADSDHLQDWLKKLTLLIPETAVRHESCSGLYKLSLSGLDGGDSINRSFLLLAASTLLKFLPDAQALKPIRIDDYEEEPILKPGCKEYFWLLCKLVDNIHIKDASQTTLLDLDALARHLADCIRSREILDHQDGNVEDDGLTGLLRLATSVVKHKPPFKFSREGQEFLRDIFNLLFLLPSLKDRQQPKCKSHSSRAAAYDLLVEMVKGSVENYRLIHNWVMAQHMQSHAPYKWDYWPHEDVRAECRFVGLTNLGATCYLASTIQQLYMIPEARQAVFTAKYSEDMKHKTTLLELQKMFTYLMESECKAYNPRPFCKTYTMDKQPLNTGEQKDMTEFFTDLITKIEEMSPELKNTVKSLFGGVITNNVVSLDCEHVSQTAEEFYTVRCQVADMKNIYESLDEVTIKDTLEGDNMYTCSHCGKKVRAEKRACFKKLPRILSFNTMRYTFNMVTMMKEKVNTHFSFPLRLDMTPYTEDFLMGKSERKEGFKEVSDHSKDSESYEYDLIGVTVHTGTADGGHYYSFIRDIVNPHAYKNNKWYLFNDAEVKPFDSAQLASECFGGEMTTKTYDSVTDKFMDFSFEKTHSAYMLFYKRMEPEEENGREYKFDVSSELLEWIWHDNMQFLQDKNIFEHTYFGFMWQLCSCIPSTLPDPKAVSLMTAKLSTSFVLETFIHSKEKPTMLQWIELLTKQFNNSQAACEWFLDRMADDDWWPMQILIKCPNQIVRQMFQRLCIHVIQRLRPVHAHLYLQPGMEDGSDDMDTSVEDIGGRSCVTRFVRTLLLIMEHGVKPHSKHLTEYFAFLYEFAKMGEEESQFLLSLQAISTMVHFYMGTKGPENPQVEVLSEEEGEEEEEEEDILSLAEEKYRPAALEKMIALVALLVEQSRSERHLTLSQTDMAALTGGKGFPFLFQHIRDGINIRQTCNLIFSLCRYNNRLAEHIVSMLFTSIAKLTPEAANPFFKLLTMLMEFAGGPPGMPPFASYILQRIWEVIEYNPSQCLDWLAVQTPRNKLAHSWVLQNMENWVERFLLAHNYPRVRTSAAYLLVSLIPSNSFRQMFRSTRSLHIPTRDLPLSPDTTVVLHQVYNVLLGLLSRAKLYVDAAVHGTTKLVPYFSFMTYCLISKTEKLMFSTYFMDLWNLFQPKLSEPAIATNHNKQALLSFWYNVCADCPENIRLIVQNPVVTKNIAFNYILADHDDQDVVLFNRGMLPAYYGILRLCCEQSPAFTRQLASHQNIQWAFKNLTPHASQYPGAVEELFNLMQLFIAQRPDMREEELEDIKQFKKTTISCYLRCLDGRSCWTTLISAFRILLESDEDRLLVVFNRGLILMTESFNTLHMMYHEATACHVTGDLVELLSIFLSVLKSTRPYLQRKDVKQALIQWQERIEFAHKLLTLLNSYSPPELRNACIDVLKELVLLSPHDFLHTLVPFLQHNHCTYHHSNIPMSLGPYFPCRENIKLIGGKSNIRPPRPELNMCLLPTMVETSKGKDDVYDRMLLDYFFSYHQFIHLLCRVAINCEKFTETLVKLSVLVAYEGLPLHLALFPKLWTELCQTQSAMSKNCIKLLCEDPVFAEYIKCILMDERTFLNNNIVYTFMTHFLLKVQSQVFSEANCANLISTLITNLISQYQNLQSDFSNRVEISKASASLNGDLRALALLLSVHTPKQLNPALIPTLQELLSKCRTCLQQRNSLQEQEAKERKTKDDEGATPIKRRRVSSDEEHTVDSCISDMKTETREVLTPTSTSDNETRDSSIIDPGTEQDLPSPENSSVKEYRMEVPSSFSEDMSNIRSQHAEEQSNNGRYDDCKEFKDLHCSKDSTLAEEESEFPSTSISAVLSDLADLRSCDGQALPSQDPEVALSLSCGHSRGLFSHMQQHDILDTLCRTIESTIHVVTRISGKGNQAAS

O=C(CCl)NCc1ccc(N2CCOCC2)nc1
inactive: USP34 -0.0991 | USP36 -0.161 | USP38 -0.0678 | USP39 -0.00187 | USP4 0.0133
